Screening results: PubChem, National Center for Advancing Translational Sciences (NCATS)
HepG2 tox – HepG2 cytotoxicity, counter-screen for TGF-b inhibitors. HepG2 CAGA-GFP viability, ATP luminescence, 18 h. AID 588856. 410,000 tested, 0.76% active. Potency, µM (doses to about 46.1 µM), without a hit: at the highest dose activity change, negative = cytotoxicity, actives largely listed as cytotoxic
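CellTiter-Glo luminescence gave cytotoxicity after 18 hours at 37 degrees C. The cells were HepG2 CAGA-GFP in 1% FBS DMEM, stimulated with 500 pg/mL TGF-beta after compound addition. %Activity was normalised to no-cell wells (complete cell-killing) and DMSO (no toxicity), and curves were fitted and classified.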
HT1080-NT tox – kills 2HG-producing HT-1080-NT fibrosarcoma cells. 360,000 tested, 1.6% active. HT-1080-NT fibrosarcoma viability, CellTiter-Glo ATP luminescence, 48 h. Potency, µM (doses to about 46.1 µM), for inactives: top-dose activity, negative = less viability, hits mostly cytotoxic;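 also: NT is the 2HG producing partner of a matched IDH1 knockdown line; 0% = DMSO-treated cells and -100% = media-only wells without cells; nearly all actives have a fitted effect of over 55% in size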
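Luminescent CellTiter-Glo readout after 48 hours of compound exposure at 37 degrees C defined viability of HT-1080-NT cells. Activity was normalized to DMSO wells and cell-free media wells; concentration-response curves were fitted and assigned curve classes.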
HT1080 IDH1KD tx – toxicity to HT-1080 IDH1 knockdown cells (counter line); Potency, µM (titrated, usually from 46.1 µM), for inactives: at the top dose activity, negative = toxicity, actives largely listed as cytotoxic; HT-1080 IDH1 knockdown viability, ATP luminescence, 48 h; 360,000 tested, 2% active; AID 686971;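 also: 0% = DMSO wells and -100% = cell-free medium wells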
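Viability of IDH1-knockdown HT-1080 fibrosarcoma cells was assessed by CellTiter-Glo after 48 h at 37 °C with titrated compound; concentration-effect curves were classified by fit quality and response size.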
ATXN2 expr inh – ATXN2 expression inhibition | Potency, µM (series often up to 57 µM), inactives show at the top dose activity change, negative = inhibition, usual class: inhibitors | 360,000 tested, 0.72% active | HEK-293 ATXN2-luciferase reporter, luminescence, 24 h; also: % is scaled to controls: 0 for no effect and ±100 for the full control effect; nearly all actives have a fitted effect of over 55% in size
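qHTS (up to 57 uM final) was run with 24 h compound exposure of reporter cells at 37 °C. Each well was multiplexed: SteadyGlo luminescence measured ATXN2-luciferase expression after a fluorogenic Gly-Phe-AFC viability readout (25 uM final).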
TGFb inhibitor – inhibitors of TGF-b signaling; HepG2 CAGA-GFP TGF-b/SMAD3 reporter, GFP fluorescence, 18 h; TGF-beta stimulated, 500 pg/mL final; Potency, µM (titrated, usually from 46.1 µM), without a hit: at the highest dose activity, negative = inhibition, most hits filed as inhibitors; 410,000 tested, 1.2% active; AID 588855; also: % is scaled to controls: 0 for no effect and ±100 for the full control effect; nearly all actives have a fitted effect of over 65% in size
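TGF-beta reporter screen: HEPG2 CAGA-GFP, 1% FBS, 500 pg/mL TGF-beta final, 18 h; per-cell GFP summed per well; curves fitted and categorized by class.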
ATXN viability – cell viability loss in ATXN counter-screen. 400,000 tested, 0.49% active. Potency, µM (titrated, usually from 56.7 µM), actives largely listed as cytotoxic. S2 cells (HEK-293 line with an ATXN2-luciferase reporter) viability, CellTiter-Fluor protease fluorescence, 24 h; also: nearly all actives have a fitted effect of over 40% in size
Starred values were filed as active, the others as inactive; i = inactive; ? = inconclusive; . = no result given; [ ] = dose if it differs, or a comment. Most compounds without a hit are left out; they make up all but 3.8% or so of the library. Calls follow the shape of the dose curve; as a rule, active = well fitted curve in the direction sought with a large enough effect; inconclusive = small, poorly fitted or top-dose-only effect, or another doubt; inactive = no such curve, though single readings can be large; an effect the other way counts as inactive or inconclusive. Potency is read from the fitted curve at half-maximal effect.

SMILES	HepG2 tox	HT1080-NT tox	HT1080 IDH1KD tx	ATXN2 expr inh	TGFb inhibitor	ATXN viability
COc1cc2c(cc1/C=C/[N+](=O)[O-])OCO2	-61.5%	4.11µM*	8.2µM*	-8.0%[11.3 µM]	?	28.2µM*
CCOC(=O)c1cccc(NC(=O)c2cnc(N3CCCCC3)c3ccccc23)c1	-21.4%	.	.	.	?	.
COC(=O)C1=C(c2cc3ccccc3o2)C[C@@H]2CC[C@H]1N2C(=O)N1CCOCC1	-0.2%	23.1µM*	?	-12.5%	?	?
CSc1ccc(C(=O)C2CCCN(Cc3cc4ccccc4[nH]3)C2)cc1 (stereo not given)	-0.2%	23.1µM*	?	-38.4%	?	i
CC1Oc2cc3c(-c4c(O)cc(O)c5c(O)c6c(cc45)OC(C)C(C)C6=O)c(O)cc(O)c3c(O)c2C(=O)C1C (stereo not given)	11.2µM*	4.61µM*	8.2µM*	11.2µM*	14.1µM*	?
CCCCCNC(=O)C(c1ccncc1)n1c(=O)c(-c2cc3ccccc3[nH]2)nc2ccccc21 (stereo not given)	.	?	16.4µM*	.	.	.
COC[C@@H](NC(C)=O)C(=O)NCc1ccccc1	.	.	.	-1.4%	.	i
Cc1oc2ccc(O)c(CN3CCCCCC3)c2c1C(=O)Nc1cccc(Cl)c1C	-18.0%	.	.	.	?	.
CC(=O)Oc1ccc2c3c1O[C@H]1[C@@H](OC(C)=O)C=C[C@H]4[C@@H](C2)N(C)CC[C@@]341	.	.	.	.	.	i
C[C@]12COC(=O)C[C@@H]1CC[C@@H]1[C@H]2CC[C@@]2(C)[C@H]1CC[C@]2(C)O	.	.	.	5.1%	.	.
COc1ccc(S(=O)(=O)Nc2cc([N+](=O)[O-])ccc2OC)cc1	3.4%	13µM*	16.4µM*	-30.8%	-24.7%	?
COc1ccc(CCNC(=O)CCc2c(C)nc3c(-c4ccc(F)cc4)c(C)nn3c2C)cc1OC	8.9%	.	.	8.4%	?	i
CNC(=O)Oc1ccc(-c2cn3cc(C)ccc3n2)cc1	-61.3%	-11.2%	-28.8%	8.91µM*	-25.9%	i
Cc1cccc(CN2C(=O)CN=C(c3ccccc3)c3cc(Cl)ccc32)c1	-41.0%	.	.	.	15.8µM*	.
O=C(NCCc1ccc(F)cc1)C(=O)NCC(c1cccs1)S(=O)(=O)c1ccc(Cl)cc1 (stereo not given)	-18.0%	.	.	?	-11.4%	?
Nc1c(Cl)c(Cl)c(Cl)c(Cl)c1Cl	.	.	.	-7.5%[116 µM]	.	i
CN1CCN(c2ccc([N+](=O)[O-])c(N/N=C3\CN4CCC3CC4)c2)CC1	-22.3%	-9.7%	-13.0%	-7.2%	8.0%	10µM*
O=c1[nH]c(O)c(N=Nc2ccc(SC(F)F)cc2)c(=O)[nH]1	-7.7%	?	-27.7%	-2.6%	-0.9%	?
COc1ccc(C(=O)Oc2cccc3cccnc23)cc1S(=O)(=O)N1CCOCC1	12.6µM*	-11.1%	?	-11.5%	12.6µM*	i
COC(=O)C1=C(c2ccccc2)C[C@@H]2CC[C@H]1N2C(=O)N1CCOCC1	4.7%	6.1%	1.7%	2.3%	5.8%	i
